Measured values reported in PMC7862700, “An all-to-all approach to the identification of sequence-specific readers for epigenetic DNA modifications on cytosine”.

How the values were obtained:
Assay in all cases: DAPPL (digital affinity profiling via proximity ligation, sequencing); 10 mM Tris-HCl pH 7.5, 50 mM NaCl, 1 mM DTT, 4% glycerol, room temperature, 30 min; GST-TFs on glutathione beads, 16-mer random dsDNA library, 0.1% formaldehyde crosslink after washing; high values mean tight binding
[1] = biological target: T1, FLI1 (Homo sapiens, UniProt Q01543 1-452); conditions: protein: recombinant; tags: N-terminal GST; dsDNA, one strand shown
T1 sequence: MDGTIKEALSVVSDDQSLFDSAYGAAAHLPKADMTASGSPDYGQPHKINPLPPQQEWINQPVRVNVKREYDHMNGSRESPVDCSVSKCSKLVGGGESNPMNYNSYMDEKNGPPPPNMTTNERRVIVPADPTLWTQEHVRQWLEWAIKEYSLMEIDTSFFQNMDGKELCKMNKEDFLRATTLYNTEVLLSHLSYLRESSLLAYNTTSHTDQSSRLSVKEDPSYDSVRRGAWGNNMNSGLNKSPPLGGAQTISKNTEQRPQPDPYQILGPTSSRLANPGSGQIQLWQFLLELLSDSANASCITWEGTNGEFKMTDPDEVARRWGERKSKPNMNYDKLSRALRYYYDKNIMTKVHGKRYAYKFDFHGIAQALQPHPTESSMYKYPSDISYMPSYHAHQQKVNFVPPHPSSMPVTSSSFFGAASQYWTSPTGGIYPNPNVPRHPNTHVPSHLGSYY
Method in brief: (§1)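 In yeast, human transcription factors were expressed with a GST fusion, then pulled down on glutathione beads and given DNA barcodes. Pooled with a tag-only sample, they were exposed to 200 nmole of a 16-mer random double-stranded DNA library (Tris/NaCl/DTT/glycerol buffer, room temperature, 30 min), washed, crosslinked with 0.1% formaldehyde, proximity-ligated using BsaI/T4 ligase for 1 h at 37 °C, PCR-amplified and read on an Illumina NextSeq500. Each hexamer's frequency of reads for a factor, divided by the matching frequency for the tag-only sample, gives the binding signal.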

[2] = biological target: T2, ELK1 (Homo sapiens, UniProt P19419 1-428); conditions: protein: recombinant; tags: N-terminal GST; dsDNA, one strand shown
T2 sequence: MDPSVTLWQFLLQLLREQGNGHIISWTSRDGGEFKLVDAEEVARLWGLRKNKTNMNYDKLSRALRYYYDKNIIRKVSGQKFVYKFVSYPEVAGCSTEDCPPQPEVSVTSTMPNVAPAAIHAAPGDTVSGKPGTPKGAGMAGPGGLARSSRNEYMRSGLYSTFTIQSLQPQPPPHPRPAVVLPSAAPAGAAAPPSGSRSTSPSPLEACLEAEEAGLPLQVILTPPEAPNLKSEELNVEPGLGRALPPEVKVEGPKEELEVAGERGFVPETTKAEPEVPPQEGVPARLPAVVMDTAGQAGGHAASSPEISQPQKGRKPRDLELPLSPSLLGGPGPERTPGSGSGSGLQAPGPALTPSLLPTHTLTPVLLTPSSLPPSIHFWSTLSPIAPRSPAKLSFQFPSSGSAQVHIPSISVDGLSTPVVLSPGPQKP
Method in brief: as §1

[3] = biological target: T3, ERG (Homo sapiens, UniProt P11308 1-479); conditions: protein: recombinant; tags: N-terminal GST; dsDNA, one strand shown
T3 sequence: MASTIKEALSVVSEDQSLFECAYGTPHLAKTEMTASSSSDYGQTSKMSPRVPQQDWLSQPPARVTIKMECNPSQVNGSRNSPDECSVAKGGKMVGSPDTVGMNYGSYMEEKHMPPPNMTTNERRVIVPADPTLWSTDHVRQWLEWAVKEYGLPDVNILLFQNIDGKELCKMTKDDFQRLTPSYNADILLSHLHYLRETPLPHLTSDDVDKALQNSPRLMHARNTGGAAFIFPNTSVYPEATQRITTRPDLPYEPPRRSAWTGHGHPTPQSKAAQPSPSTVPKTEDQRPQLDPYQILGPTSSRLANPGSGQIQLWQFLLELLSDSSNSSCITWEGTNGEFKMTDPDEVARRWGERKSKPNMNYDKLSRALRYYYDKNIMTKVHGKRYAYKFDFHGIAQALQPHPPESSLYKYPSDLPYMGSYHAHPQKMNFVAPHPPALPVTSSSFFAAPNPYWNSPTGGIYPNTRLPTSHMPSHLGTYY
Method in brief: as §1

[4] = biological target: ELF1 (Homo sapiens, UniProt P32519 1-619); conditions: protein: recombinant; tags: N-terminal GST; dsDNA, one strand shown
Sequence of ELF1 (P32519 whole entry): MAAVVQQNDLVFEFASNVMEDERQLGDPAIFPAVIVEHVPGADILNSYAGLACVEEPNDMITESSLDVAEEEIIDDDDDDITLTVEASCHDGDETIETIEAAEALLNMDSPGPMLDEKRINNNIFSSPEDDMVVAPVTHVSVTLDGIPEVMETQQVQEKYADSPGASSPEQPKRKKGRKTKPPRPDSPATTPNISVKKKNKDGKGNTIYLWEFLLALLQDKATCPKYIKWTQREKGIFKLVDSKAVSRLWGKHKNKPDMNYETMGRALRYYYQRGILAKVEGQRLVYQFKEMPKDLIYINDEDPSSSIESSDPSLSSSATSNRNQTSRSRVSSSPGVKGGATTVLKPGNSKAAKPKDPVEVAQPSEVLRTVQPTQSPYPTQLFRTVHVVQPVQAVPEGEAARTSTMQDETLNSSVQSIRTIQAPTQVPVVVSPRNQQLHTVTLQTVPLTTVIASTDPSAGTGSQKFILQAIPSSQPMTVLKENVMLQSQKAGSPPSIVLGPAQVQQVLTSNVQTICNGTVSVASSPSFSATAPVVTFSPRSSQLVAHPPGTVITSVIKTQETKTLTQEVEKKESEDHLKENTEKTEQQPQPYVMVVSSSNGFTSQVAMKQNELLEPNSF
Method in brief: as §1

[5] = biological target: T4, EHF (Homo sapiens, UniProt Q9NZC4 1-300); conditions: protein: recombinant; tags: N-terminal GST; dsDNA, one strand shown
T4 sequence: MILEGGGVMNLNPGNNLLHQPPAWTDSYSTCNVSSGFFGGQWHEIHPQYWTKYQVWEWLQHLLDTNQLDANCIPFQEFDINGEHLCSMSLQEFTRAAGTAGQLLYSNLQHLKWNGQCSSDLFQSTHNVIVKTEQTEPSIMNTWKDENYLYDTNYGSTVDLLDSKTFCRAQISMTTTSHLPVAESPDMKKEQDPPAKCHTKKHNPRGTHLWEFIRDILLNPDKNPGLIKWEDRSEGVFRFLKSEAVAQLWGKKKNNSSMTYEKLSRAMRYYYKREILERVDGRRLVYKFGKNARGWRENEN
Method in brief: as §1

[6] = biological target: SPI1 (Homo sapiens, UniProt P17947 1-270); conditions: protein: recombinant; tags: N-terminal GST; dsDNA, one strand shown
Method in brief: as §1

[7] = biological target: SPIB (Homo sapiens, UniProt Q01892 1-262); conditions: protein: recombinant; tags: N-terminal GST; dsDNA, one strand shown
Sequence of SPIB (Q01892 whole entry): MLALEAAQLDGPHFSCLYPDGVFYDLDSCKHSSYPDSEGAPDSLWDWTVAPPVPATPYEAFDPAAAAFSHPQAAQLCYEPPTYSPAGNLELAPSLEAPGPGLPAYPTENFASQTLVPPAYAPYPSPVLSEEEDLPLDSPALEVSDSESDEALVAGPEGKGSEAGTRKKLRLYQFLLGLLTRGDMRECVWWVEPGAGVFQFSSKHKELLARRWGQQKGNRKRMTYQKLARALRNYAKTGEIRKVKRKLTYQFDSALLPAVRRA
Method in brief: as §1

[8] = biological target: T5, ELK3 (Homo sapiens, UniProt P41970 1-407); conditions: protein: recombinant; tags: N-terminal GST; dsDNA, one strand shown
T5 sequence: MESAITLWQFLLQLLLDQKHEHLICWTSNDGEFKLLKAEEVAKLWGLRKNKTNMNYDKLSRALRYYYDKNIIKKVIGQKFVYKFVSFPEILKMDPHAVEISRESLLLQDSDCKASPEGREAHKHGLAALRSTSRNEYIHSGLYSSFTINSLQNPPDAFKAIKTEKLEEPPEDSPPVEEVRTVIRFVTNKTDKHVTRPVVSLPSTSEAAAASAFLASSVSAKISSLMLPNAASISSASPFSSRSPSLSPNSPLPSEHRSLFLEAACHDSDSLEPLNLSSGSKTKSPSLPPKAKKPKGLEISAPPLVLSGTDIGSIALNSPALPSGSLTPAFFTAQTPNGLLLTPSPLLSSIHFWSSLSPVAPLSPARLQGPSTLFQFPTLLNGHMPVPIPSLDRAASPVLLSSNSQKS
Method in brief: as §1

[9] = biological target: T6, FEV (Homo sapiens, UniProt Q99581 1-238); conditions: protein: recombinant; tags: N-terminal GST; dsDNA, one strand shown
T6 sequence: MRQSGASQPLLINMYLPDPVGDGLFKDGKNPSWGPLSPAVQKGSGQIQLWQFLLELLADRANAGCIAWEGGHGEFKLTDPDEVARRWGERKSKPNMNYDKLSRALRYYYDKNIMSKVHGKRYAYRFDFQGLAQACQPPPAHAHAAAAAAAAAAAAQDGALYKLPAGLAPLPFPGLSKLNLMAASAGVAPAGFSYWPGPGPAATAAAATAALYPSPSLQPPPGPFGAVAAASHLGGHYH
Method in brief: as §1

[10] = biological target: ETV5 (Homo sapiens, UniProt P41161 1-510); conditions: protein: recombinant; tags: N-terminal GST; dsDNA, one strand shown
Sequence of ETV5 (P41161 whole entry): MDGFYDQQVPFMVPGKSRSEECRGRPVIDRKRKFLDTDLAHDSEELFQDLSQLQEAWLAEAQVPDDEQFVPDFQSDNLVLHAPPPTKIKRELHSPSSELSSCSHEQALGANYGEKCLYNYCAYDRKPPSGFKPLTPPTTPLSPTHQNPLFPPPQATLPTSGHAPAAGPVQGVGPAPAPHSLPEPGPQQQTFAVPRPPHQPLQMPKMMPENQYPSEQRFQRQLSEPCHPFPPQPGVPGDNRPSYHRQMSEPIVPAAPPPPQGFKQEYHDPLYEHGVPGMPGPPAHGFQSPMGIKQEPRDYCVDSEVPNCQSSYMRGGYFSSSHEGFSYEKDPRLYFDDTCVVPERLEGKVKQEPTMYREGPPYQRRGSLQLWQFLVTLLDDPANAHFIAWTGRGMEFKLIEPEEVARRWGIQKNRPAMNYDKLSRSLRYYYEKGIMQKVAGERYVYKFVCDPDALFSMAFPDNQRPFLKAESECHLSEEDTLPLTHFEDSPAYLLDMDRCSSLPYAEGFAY
Method in brief: as §1

[11] = biological target: HSF1 (Homo sapiens, UniProt Q00613 1-529); conditions: protein: recombinant; tags: N-terminal GST; chain copies: 3; dsDNA, one strand shown
Sequence of HSF1 (Q00613 whole entry): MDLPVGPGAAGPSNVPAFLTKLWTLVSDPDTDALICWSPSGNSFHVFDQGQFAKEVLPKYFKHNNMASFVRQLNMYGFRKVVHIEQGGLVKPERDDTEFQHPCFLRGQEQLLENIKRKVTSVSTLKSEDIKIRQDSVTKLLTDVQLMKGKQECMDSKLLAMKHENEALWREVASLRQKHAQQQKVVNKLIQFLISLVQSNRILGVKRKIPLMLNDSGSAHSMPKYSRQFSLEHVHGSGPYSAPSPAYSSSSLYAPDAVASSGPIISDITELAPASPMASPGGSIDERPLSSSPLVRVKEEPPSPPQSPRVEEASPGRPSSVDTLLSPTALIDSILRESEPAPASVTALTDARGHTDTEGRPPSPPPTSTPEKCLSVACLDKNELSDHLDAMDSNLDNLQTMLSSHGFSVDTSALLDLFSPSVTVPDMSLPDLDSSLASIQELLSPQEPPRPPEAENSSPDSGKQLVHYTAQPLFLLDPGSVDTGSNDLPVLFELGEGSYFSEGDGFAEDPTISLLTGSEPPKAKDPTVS
Method in brief: as §1

[12] = biological target: ELF4 (Homo sapiens, UniProt Q99607 1-663); conditions: protein: recombinant; tags: N-terminal GST; dsDNA, one strand shown
Sequence of ELF4 (Q99607 whole entry): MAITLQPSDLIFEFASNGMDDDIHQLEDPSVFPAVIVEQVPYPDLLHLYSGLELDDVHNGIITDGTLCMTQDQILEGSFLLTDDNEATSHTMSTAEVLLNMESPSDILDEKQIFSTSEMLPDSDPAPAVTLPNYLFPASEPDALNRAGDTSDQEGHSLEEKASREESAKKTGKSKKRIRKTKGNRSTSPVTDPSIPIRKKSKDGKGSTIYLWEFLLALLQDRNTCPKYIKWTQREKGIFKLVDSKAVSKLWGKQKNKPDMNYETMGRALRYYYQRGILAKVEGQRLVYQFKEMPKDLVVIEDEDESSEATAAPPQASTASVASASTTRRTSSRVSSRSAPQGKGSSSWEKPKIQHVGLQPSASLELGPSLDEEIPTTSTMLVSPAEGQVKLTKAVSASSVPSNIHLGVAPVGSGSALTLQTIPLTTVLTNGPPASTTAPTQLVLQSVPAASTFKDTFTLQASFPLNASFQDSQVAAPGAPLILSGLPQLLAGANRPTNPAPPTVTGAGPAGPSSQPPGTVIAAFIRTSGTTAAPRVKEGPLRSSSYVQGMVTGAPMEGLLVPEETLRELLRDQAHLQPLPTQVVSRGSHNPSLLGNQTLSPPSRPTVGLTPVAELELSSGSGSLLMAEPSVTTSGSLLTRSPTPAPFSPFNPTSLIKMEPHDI
Method in brief: as §1

[13] = biological target: T7, ELK4 (Homo sapiens, UniProt P28324-2 1-405); conditions: protein: recombinant; tags: N-terminal GST; dsDNA, one strand shown
T7 sequence: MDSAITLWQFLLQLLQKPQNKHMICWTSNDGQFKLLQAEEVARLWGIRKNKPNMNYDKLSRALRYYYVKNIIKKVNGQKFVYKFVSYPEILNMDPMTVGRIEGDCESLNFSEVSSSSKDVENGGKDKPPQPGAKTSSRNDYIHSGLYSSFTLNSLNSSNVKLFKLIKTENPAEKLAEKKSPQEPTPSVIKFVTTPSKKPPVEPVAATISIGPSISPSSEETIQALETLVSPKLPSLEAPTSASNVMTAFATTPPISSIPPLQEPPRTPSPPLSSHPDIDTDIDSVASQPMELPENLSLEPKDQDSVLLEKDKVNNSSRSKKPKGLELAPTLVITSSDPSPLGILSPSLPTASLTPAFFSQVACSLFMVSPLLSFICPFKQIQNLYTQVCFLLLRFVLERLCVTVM
Method in brief: as §1

[14] = biological target: T8, ELF3 (Homo sapiens, UniProt P78545 1-371); conditions: protein: recombinant; tags: N-terminal GST; dsDNA, one strand shown
T8 sequence: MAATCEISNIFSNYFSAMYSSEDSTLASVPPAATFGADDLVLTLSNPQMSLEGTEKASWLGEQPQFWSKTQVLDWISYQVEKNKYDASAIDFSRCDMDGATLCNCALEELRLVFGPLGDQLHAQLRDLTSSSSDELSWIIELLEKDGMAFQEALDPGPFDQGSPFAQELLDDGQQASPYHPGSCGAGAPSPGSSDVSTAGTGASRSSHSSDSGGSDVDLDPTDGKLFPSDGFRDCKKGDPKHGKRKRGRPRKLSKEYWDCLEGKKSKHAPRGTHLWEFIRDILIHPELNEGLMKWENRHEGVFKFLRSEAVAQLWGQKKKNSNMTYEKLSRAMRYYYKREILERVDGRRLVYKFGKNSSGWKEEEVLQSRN
Method in brief: as §1

[15] = biological target: CRX (Homo sapiens, UniProt O43186 1-299); conditions: protein: recombinant; tags: N-terminal GST; dsDNA, one strand shown
Sequence of CRX (O43186 whole entry): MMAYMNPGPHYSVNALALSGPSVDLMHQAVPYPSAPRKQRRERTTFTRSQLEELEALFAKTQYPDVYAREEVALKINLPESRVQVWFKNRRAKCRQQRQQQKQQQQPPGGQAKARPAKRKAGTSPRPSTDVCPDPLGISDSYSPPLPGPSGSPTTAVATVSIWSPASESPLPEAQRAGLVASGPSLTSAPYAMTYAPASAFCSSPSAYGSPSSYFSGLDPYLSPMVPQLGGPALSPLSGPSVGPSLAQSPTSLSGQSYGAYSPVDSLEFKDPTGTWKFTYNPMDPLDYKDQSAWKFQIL
Method in brief: as §1

[16] = biological target: ETV1 (Homo sapiens, UniProt P50549 1-477); conditions: protein: recombinant; tags: N-terminal GST; dsDNA, one strand shown
Sequence of ETV1 (P50549 whole entry): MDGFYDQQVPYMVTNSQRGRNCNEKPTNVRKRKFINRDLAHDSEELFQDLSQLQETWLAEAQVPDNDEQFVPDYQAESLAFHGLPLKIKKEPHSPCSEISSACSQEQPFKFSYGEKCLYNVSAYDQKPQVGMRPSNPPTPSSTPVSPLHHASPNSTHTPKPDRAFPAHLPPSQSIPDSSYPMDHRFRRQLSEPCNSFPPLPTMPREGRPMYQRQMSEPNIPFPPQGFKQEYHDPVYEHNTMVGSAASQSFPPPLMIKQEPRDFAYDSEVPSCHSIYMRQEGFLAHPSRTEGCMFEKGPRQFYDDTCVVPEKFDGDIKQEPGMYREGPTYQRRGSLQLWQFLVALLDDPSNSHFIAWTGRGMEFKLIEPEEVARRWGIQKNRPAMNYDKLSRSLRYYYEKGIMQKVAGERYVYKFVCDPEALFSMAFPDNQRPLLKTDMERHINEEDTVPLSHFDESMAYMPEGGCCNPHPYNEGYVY
Method in brief: as §1

[17] = biological target: T9, GABPA (Homo sapiens, UniProt Q06546 1-454); conditions: protein: recombinant; tags: N-terminal GST; dsDNA, one strand shown
T9 sequence: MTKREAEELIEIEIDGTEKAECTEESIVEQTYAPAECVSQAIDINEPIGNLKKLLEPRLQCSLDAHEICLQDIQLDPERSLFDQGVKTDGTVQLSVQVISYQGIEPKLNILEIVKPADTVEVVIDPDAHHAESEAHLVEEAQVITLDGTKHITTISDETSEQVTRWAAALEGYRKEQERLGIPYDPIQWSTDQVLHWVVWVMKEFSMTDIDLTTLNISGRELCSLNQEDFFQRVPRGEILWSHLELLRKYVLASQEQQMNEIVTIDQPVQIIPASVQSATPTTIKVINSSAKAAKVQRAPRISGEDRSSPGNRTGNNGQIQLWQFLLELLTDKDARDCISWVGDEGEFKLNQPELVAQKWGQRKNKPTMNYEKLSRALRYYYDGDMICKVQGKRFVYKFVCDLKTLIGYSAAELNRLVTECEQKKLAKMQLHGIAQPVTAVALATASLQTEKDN
Method in brief: as §1

[18] = biological target: T10, ETV2 (Homo sapiens, UniProt O00321 1-342); conditions: protein: recombinant; tags: N-terminal GST; dsDNA, one strand shown
T10 sequence: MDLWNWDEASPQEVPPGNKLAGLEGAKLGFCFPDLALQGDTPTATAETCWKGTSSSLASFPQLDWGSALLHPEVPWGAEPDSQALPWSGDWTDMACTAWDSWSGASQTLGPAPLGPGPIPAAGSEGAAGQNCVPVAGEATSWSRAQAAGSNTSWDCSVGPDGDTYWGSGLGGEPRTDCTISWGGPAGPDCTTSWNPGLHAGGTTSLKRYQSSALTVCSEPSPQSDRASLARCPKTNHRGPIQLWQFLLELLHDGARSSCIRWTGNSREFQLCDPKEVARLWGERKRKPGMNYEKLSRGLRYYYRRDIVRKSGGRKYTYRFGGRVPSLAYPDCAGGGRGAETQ
Method in brief: as §1

| Sequence | binding signal [1] | binding signal [2] | binding signal [3] | binding signal [4] | binding signal [5] | binding signal [6] | binding signal [7] | binding signal [8] | binding signal [9] | binding signal [10] | binding signal [11] | binding signal [12] | binding signal [13] | binding signal [14] | binding signal [15] | binding signal [16] | binding signal [17] | binding signal [18] |
| --- | --- | --- | --- | --- | --- | --- | --- | --- | --- | --- | --- | --- | --- | --- | --- | --- | --- | --- |
| AAGCGA | 1.02 fold enrichment (6-mer frequency, TF over GST control) | 1.02 fold enrichment (6-mer frequency, TF over GST control) | 1.11 fold enrichment (6-mer frequency, TF over GST control) | 1.06 fold enrichment (6-mer frequency, TF over GST control) | 1.19 fold enrichment (6-mer frequency, TF over GST control) | 1.07 fold enrichment (6-mer frequency, TF over GST control) | 1 fold enrichment (6-mer frequency, TF over GST control) | 1.07 fold enrichment (6-mer frequency, TF over GST control) | 1.04 fold enrichment (6-mer frequency, TF over GST control) | 1.04 fold enrichment (6-mer frequency, TF over GST control) | 1.04 fold enrichment (6-mer frequency, TF over GST control) | 1.09 fold enrichment (6-mer frequency, TF over GST control) | 1.06 fold enrichment (6-mer frequency, TF over GST control) | 1.08 fold enrichment (6-mer frequency, TF over GST control) | 1.09 fold enrichment (6-mer frequency, TF over GST control) | 1 fold enrichment (6-mer frequency, TF over GST control) | – | – |
| ATTGTC | 1.17 fold enrichment (6-mer frequency, TF over GST control) | 1.07 fold enrichment (6-mer frequency, TF over GST control) | 1.13 fold enrichment (6-mer frequency, TF over GST control) | 1.13 fold enrichment (6-mer frequency, TF over GST control) | 1.08 fold enrichment (6-mer frequency, TF over GST control) | 1.05 fold enrichment (6-mer frequency, TF over GST control) | 1.14 fold enrichment (6-mer frequency, TF over GST control) | 1.35 fold enrichment (6-mer frequency, TF over GST control) | 1.11 fold enrichment (6-mer frequency, TF over GST control) | 1.14 fold enrichment (6-mer frequency, TF over GST control) | 1.04 fold enrichment (6-mer frequency, TF over GST control) | 1.08 fold enrichment (6-mer frequency, TF over GST control) | 1.17 fold enrichment (6-mer frequency, TF over GST control) | – | 1.06 fold enrichment (6-mer frequency, TF over GST control) | 1.21 fold enrichment (6-mer frequency, TF over GST control) | 1.16 fold enrichment (6-mer frequency, TF over GST control) | 1.14 fold enrichment (6-mer frequency, TF over GST control) |
